Data as given in PubChem BioAssay (NCI).
The panel holds about 83,000 compounds, 20% with a hit somewhere; the sample as a whole holds those more often.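 The test compound was applied at a single concentration to cells in 96-well plates for 48 hours, and percent growth was recorded.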 Unmarked numbers belong to inactive results. Calls of active or inactive are those of the source.

tested on: NCI-H226 lung; assay: NCI-60 one-dose screen, 48 h (100 = growth as untreated, 0 = no growth, -100 = all killed); details: 10 µM unless noted
Procedure: Growth inhibition of the NCI-H226 human Non-Small Cell Lung tumor cell line is measured as a screen for anti-cancer activity. Cells are grown in 96 well plates and exposed to the test compound for 48 hours. Compounds are tested at a single concentration, which is 10^-5 M for most compounds. The reported endpoint is percent growth (GI% or GIPRCNT), where numbers from 0 - 100% represent growth inhibition, and numbers from -100% - 0 represent cell death. For example, a value of 40 represents 60% growth inhibition. A value of 0 means no net growth occurred over the course of the experiment. A value of -40 indicates 40% of cells at the beginning of the experiment died by the end of the experiment. A value of -100 means all cells are dead at the end of the experiment.
NCI-60 Human Tumor Cell Lines Screen was performed using the standard one-dose NCI protocol, which is described in more detail at https://dtp.cancer.gov/discovery_development/nci-60/default.htm.
Compounds with GIPRCNT values below 10 were considered active. Activity score was based on GIPRCNT using the following formula: […]
Score is 0 for GIPRCNT values of 100 or above, 50 for GIPRCNT values of 0, and 100 for GIPRCNT values of -100.

In order of falling growth:
1. C/C(=C\c1ccc(OCC(=O)O)c(Cl)c1Cl)[N+](=O)[O-]  110%
2. O=C(Nc1ccc(NCCN2CCOCC2)nc1)c1ccc([N+](=O)[O-])cc1  109%
3. COC(OC)c1ccccc1  108%
4. Cn1ccc(=O)c(S(N)(=O)=O)c1  108%
5. O=C(Nc1cccc(-n2cc(-c3ccncc3)c(-c3ccc(Cl)c(O)c3)n2)c1)c1ccc(N2CCOCC2)c(C(F)(F)F)c1  107%
6. CC(C)C(C(=O)NCCN1CCOCC1)N1C(=O)/C(=C/c2ccc(Br)cc2)SC1=S (stereo not given)  107%
7. Oc1ccccc1/C=N/NC(=S)NC1CC2C=CC1C2 (stereo not given)  107%
8. O=C1Nc2ccc(Cl)cc2C12Nc1cc(Cl)ccc1S2 (stereo not given)  105%
9. CN(C)c1nc2c(N)ncnc2n1C1OC(CO)C(O)C1O (stereo not given)  104%
10. CCCOC(=O)n1cccc1  104%
11. CCCCN(CCCC)C(=O)CC  104%
12. COc1ccc(N=Cc2c(O)ccc3c2oc2cc(Cl)c(O)c(Cl)c23)cc1  101%
13. COc1ccc(NC(=O)c2cc(OC)c(OC)c(OC)c2)cc1O  99.9%
14. O=[N+]([O-])c1ccc(-c2cn(-c3ccccc3)c(-c3ccccc3)n2)cc1  95.4%
15. c1ccc(-c2cn(-c3ccccc3)c(-c3ccccc3)n2)cc1  93.4%
16. N=C(N)c1ccc(-c2ccc(-c3ccc(-c4cccs4)s3)s2)cc1  93.4%
17. Oc1ccc(Cl)cc1-c1cc(-c2ccc(F)cc2)n[nH]1  92.7%
18. O=C(c1ccccc1)c1c(/C=C/c2ccccc2)c2ccccc2[nH]c1=O  89.9%
19. CC(=O)c1cc2c(N)c(C(=O)Nc3cccc4c3OCCO4)sc2nc1C  88.9%
20. O=c1ccn(-c2ncnc3nc[nH]c23)cc1  88.8%
21. OCCCCCCNc1ncnc2cc(Cl)ccc12  84.1%
22. N[C@H]1CN(C(=O)c2cc3cc(Br)c(F)c(F)c3[nH]2)C[C@@H]1O  83.7%
23. C1=Cc2ccccc2N(c2nnc(-c3ccccc3)o2)c2ccccc21  81.7%
24. CN(C)c1oc(C2OC2c2ccccc2)nc1C#N (stereo not given)  80.7%
25. CCO/C=N/C1=C(C#N)C(c2ccc(Cl)cc2)c2c(c3ccc(C)cc3[nH]c2=O)O1 (stereo not given)  78.9%
26. COc1ccc(-c2cnoc2-c2ccc(OC)cc2O)cc1  78.8%
27. Cc1ccc(-c2nc(C#N)c(S(=O)(=O)n3nc(-c4ccccc4)cc3N)o2)cc1  78.3%
28. Cc1ccc(-c2cc3nc(C(Cl)Cl)nc(-c4cccnc4)n3n2)cc1  75.7%
29. COc1ccc2[nH]c(=O)c(/C=N/Nc3nc(-c4ccccc4)cs3)c(O)c2c1  66.6%
30. O=C([O][Sn]([O]C(=O)c1ccccn1)([c]1ccccc1)[c]1ccccc1)c1ccccn1  65.5%
31. C=CCn1cc(-c2nc3ccccc3s2)c2cc(-c3ccc4c5c(cccc35)C(=O)N(CCN3CCNCC3)C4=O)ccc21  63.9%
32. COc1cc(C2CC(c3ccc4c(c3)OCO4)=NN2C(C)=O)cc(OC)c1OC (stereo not given)  52.4%
33. COc1cc2c(c(OC)c1OC)-c1ccc(N)c(=O)cc1[C@@H](NC(C)=O)CC2  40.1%
34. COc1ccc(CNCCCN2C(=O)c3ccc4c5c(ccc(c35)C2=O)C(=O)N(CCCNCCCCNCCCN)C4=O)c(OC)c1OC  23.8%
35. COc1cc(/C=C/c2cc(/C=C/c3ccc(O)c(OC)c3)n(C(N)=O)n2)ccc1O  11.9%

`CN1CCN(Cc2ccc(NC(=O)c3cncc(C#Cc4cnc(N)c5ccncc45)c3)cc2C(F)(F)F)CC1` was tested, and the growth was -12.8% (active).
For `Fc1ccc(Nc2ncnc3ccc(-c4cnc5[nH]ccc5c4)cc23)cc1Cl`, the growth was 4.94% (active).
`OC(c1cc2cc(Br)ccc2c2cc(Br)ccc12)C1CCCCN1` (stereo not given) was tested, and the growth was -70.1% (active).
With `COc1cc([N+](=O)[O-])c2ncccc2c1O` the growth was 5.16% (active).
In the case of `CCN(CC)c1ccc2[nH]c3c(C(N)=O)cc(=O)c(=O)c=3oc2c1`, the growth is reported as 7.46% (active).
